Results taken from ChEMBL document CHEMBL3988442, “University of Dundee, Small-Polar-MMV Screening Library” (2021).
Screen size: about 48,000 compounds; about 13,000 (27%) showed an effect of 50% or more. Some of the results follow.

Tested on: Wolbachia pipientis
Test: Anti-Wolbachia Cell-Based Screen
Type: functional
Parameters: scale not given: in the data most compounds retested in dose-response had high values
Conditions: 5 µM

| SMILES | Percent Effect [%] |
| --- | --- |
| CN(Cc1ccccc1)C1(C(=O)NC(CO)CO)Cc2ccccc2C1 | 2.959 |
| COc1cccc(CNC(=O)C(C)n2ccnc2C(C)C)c1OC (centres undefined) | -21 |
| Cc1nccc([C@H]2C[C@@H]3CCN(S(=O)(=O)N(C)C)C[C@H]3O2)n1 | -8.198 |
| COc1cccc(COCC(=O)N2CCCC(c3cc(C)[nH]n3)C2)c1 (centres undefined) | 9.679 |
| CC(C)CN1C(=O)CO[C@@H]2CN(C(=O)C3CCOC3)C[C@H]21 (some centres undefined) | -11.41 |
| CC(C)c1cc(NCC2(Cn3cccn3)CC2)n2nccc2n1 | -2.27 |
| COCCc1nc(CN2CC(C)(c3ccccc3)CCC2=O)no1 (centres undefined) | -5.62 |
| O=C1CN(c2ccc(CNC(=O)NCC3CCOC3)cc2)CCN1 (centres undefined) | 100.4 |
| CC(C)c1ccc(CNC(c2ccc(F)cn2)C(C)C)cc1 (centres undefined) | 100.5 |
| CN(C)c1nccc(N(C)Cc2ncnn2C)n1 | 4.507 |
| CCOC(=O)C1CC2(CCCC2)N2CCC(=O)N12 (centres undefined) | 94.86 |
| Nc1nc(NCCc2[nH]nc3c2CCCC3)cc(N2CCOCC2)n1 | -17.88 |
| COc1ccc(CCC(=O)N2CCNCC2C(=O)N2CCCC2)cc1 (centres undefined) | 99.9 |
| CCN(Cc1ccc2c(c1)OCO2)C(=O)c1ccc(=O)n(C)c1 | -0.5548 |
| CC(C)c1nnc(NC(=O)CSCc2cc(=O)n3ccccc3n2)s1 | 114.5 |
| CC(C)N(CC(N)=O)Cc1c(Cl)ccc2cccnc12 | 35.48 |
| CNC(=O)CCN1CCN(C(C)c2ccc(Cl)cc2)CC1 (centres undefined) | 7.005 |
| Cc1noc([C@@H]2C[C@H]3OCC[C@H]3N(S(=O)(=O)N(C)C)C2)n1 | 112.3 |
| CCN1CCOC(CNc2nccc(OC)n2)C1 (centres undefined) | 1.918 |
| O=C(O)C(F)(F)F.OCCOCc1nnn2c1CN(c1ncccn1)CCC2 | 8.15 |
| COCCCNC(=O)N1CCCC(c2nncn2C)C1 (centres undefined) | -7.003 |
| Cc1nc2c(c(NC(C)C)n1)CCN(C(=O)c1ccno1)CC2.O=C(O)C(F)(F)F | -9.631 |
| CC(C)(C)CN1CC(COc2ccccc2)Oc2ccncc2S1(=O)=O (centres undefined) | 80.37 |

| SMILES | Percent Effect [%] |
| --- | --- |
| COCc1nc(CNc2cccc(-c3csc(C)n3)c2)cs1 | -8.53 |
| COc1ccc(OCc2cc(C(=O)N3C[C@@H](C)O[C@@H](C)C3)n[nH]2)c(Cl)c1 | -0.1203 |
| Cl.O=C(NCC1CCC2(CCNCC2)CO1)c1ccno1 (centres undefined) | -17.95 |
| O=C(Cc1ccccc1)C1CCCN(Cc2cncn2C2CCCC2)C1 (centres undefined) | -39.33 |
| CC(=O)N1Cc2ccnn2CC(C(=O)NCc2cccnc2)C1.O=C(O)C(F)(F)F (centres undefined) | 105.9 |
| COCC(=O)Nc1ccc2c(c1)CN(C(=O)c1ccco1)CC2 | 105.1 |
| O=C(NCCc1nnc2n1CCC2)NCC1(c2ccc(F)cc2)CC1 | 123.4 |
| CNC(=O)C1CCCN(c2nc(-c3ccco3)nc3c2CCNCC3)C1 (centres undefined) | -9.477 |
| CC(C)C(N)C1=N/C(=C2\N=CN=N2)NO1 (centres undefined) | -4.222 |
| FC(F)(F)c1ccc(-c2cc(NC3CCNCC3)nc3[nH]ccc23)nc1 | -3.524 |
| CC(C)C(NCc1ccc(Cn2cncn2)cc1)c1ccc(F)cn1 (centres undefined) | 90.96 |
| NCCO[C@H]1C[C@@H](O)C12CCN(C(=O)CCOc1ccccc1)CC2 | -12.3 |
| CNC(=O)N1C[C@H]2C[C@H](C(=O)Nc3ccccc3)[C@@H](C1)O2 | -3.507 |
| N#Cc1cccnc1NCc1ccc(S(=O)(=O)NCC2CCCO2)cc1 (centres undefined) | 8.527 |
| CCN1CC[C@]2(CN(C(=O)C3CCOCC3)C[C@H]2c2ccccc2)C1=O | -4.584 |
| Cc1nc(CN2CCCC2c2c(C)nn(C)c2Cl)no1 (centres undefined) | -6.071 |
| Cc1cccc(CN2CC3(CCN(C4CCOC4)CC3)OCC2=O)n1.O=C(O)C(F)(F)F.O=C(O)C(F)(F)F (centres undefined) | 100.8 |
| COc1cccc2ccc(CN3CCN(c4ccncc4)CC3)nc12 | 12.14 |
| COCCOc1ccc(NC(=O)N2CCOC(C(N)=O)C2)cc1F (centres undefined) | 100.1 |
| Cc1cnc(C(=O)N2CCc3c(nc(-c4ccncc4)[nH]c3=O)C2)cn1 | -3.986 |
| O=C(O)c1c[nH]c2cc(NS(=O)(=O)c3cccc(Cl)c3F)ccc12 | -1.912 |
| Cc1ncc2c(n1)CN(Cc1nc3ccccc3o1)CC2 | 10.13 |
| c1ccc(-c2cc(CN3C[C@@H]4CC[C@H](C3)N(CC3CC3)C4)on2)cc1 | 2.507 |

| SMILES | Percent Effect [%] |
| --- | --- |
| COc1cccc(/C=C/CCN2CCCN(C(C)=O)CC2)c1 | 3.012 |
| O=C(Cc1ccccc1)N1CCC(c2nnc(-c3ccccn3)o2)CC1 | 100.4 |
| O=C(Nc1cccnc1)[C@H]1C[C@@H]2CCN(c3nncs3)C[C@H]2O1.O=C(O)C(F)(F)F.O=C(O)C(F)(F)F | 12.63 |
| CCc1cccc(NS(=O)(=O)c2cc(C)c(C(=O)O)s2)c1 | -4.966 |
| COCc1nnn2c1CN(C(=O)c1ccnnc1)CCC2 | -7.41 |
| COc1ccc(-c2cc[nH]n2)cc1CNC1CCCC1 | -3.837 |
| Cc1cc(NC(=O)NC(C)(C)c2nc(C)c(C)s2)no1 | 5.891 |
| COc1cccc(CC(=O)N2Cc3nccn3CC(CN(C)C)C2)c1 (centres undefined) | 80.89 |
| CCn1ccnc1CN(C)Cc1nc(Cc2ccccc2F)no1 | -2.902 |
| Cc1nn(C)c(Cl)c1C1CCCN1C(=O)c1ccc(N(C)C)nn1 (centres undefined) | -10.16 |
| CCS(=O)(=O)c1ncc(CN(C)Cc2ccccc2OC)n1CCOC | -30.57 |
| CNc1nccc(C2CCCCN2Cc2cnn3cccnc23)n1 (centres undefined) | 117.1 |
| O=C(COc1ccccc1N1CCCC1)N1CCN[C@H]2CS(=O)(=O)C[C@H]21 | -3.795 |
| NC(=O)Cn1ccc(NC(=O)C2(c3cccc(F)c3)CCC2)n1 | -8.022 |
| COCc1ncc(CN2CCC(Oc3ccccc3OC)CC2)cn1 | 3.684 |
| Cc1ccc(CN2C[C@H]3CN(C(=O)c4ccno4)CCN3C2=O)cc1 | -7.285 |
| CC(C)CN1C(=O)CO[C@@H]2CN(C(=O)[C@H]3CCCO3)C[C@H]21 | -3.768 |
| O=C(NCCCn1cccn1)N1CCCC1c1ccncc1 (centres undefined) | 20.68 |
| CC(C)NC(=O)CN(C)C(=O)c1csc(Cc2ccccc2F)n1 | 122.3 |
| CCN(Cc1cc(Cl)c(O)c(OC)c1)Cc1nc(COC)no1 | -9.296 |
| CC(C(=O)N(C)Cc1ccc(Br)o1)n1cccn1 (centres undefined) | 0.6222 |
| Cc1nnc(CN(C)C(=O)C(CC(C)C)N2CCCCC2=O)n1C (centres undefined) | -1.247 |
| Cc1ncccc1CNCC1COC2(CCCCC2)O1 (centres undefined) | -0.2961 |

| SMILES | Percent Effect [%] |
| --- | --- |
| CNc1ccc(CC2CCCN(C(=O)c3c(C)noc3C)C2)nn1 (centres undefined) | 118 |
| Cc1cnn(CC2CCCN2Cc2nnc(C(C)C)o2)c1 (centres undefined) | 94.36 |
| CC(C(=O)N1CCN(c2ccc(F)cc2)CC1)n1ccnc1 (centres undefined) | 2.016 |
| COc1c(CNC(c2nccn2C)C(C)C)c(C)nn1C (centres undefined) | -4.434 |
| Cc1nn(CCO)cc1CN1CCC(C(C)N2CCCC2)CC1 (centres undefined) | 9.031 |
| CC(C)(C)OC(=O)NC(C)(C)c1noc(CSc2nncs2)n1 | 7.03 |
| CC(C(=O)N1CCCC1)S(=O)(=O)Cc1nc(C(C)(C)C)no1 (centres undefined) | 0.9098 |
| NC(=O)CN1CCCC(c2ccnc(Nc3ncccn3)c2)C1 (centres undefined) | 104.7 |
| Cc1ccc(C(=O)N2CCN(CCC(C)(C)C)CC2)c(=O)[nH]1 | -8.325 |
| CN(C(=O)c1ccc(Cl)cn1)c1ccccc1S(C)(=O)=O | -14.63 |
| Cl.O=C(NC1CCCC1)c1ccnc(C2CCNCC2)c1 | 105.6 |
| Cc1ccc(F)cc1-c1ccc(N)nc1 | -13.87 |
| CCN1CCOC(CNCc2ccc(C)s2)C1 (centres undefined) | 96.42 |
| COc1cc(CNc2cc(-c3ccoc3C)nn2CCO)ccc1F | 9.115 |
| O=C(CC1CC1)N1CCN(Cc2cccnc2)c2ncccc2C1.O=C(O)C(F)(F)F.O=C(O)C(F)(F)F | 108.8 |
| CCCS(=O)(=O)N1C[C@@H]2COC[C@@H](Cc3nc(C)no3)[C@@H]2C1 | 1.373 |
| CN(Cc1nnc(C2CC2)o1)C1CCN(CCc2cccs2)C1 (centres undefined) | -15.6 |
| O=S(=O)(N1CCCCCC1)N1CCN(Cc2ccc(F)cc2Br)CC1 | 6.465 |
| CC(O)CN1CCN(C(=O)c2ccc3c(c2)COC3)CC1 (centres undefined) | -5.873 |
| CN1CCC(NC(=O)Nc2ccc(Cl)c(F)c2)C1=O (centres undefined) | 7.915 |
| CNc1cncc(C2CCCN2Cc2ccccc2OCC(=O)O)n1 (centres undefined) | -10.59 |
| COc1cc(C(=O)NCCc2ccc(Cl)cc2)on1 | -4.303 |
| Cc1ccc(N2CC3(CCN(S(=O)(=O)C4CC4)C3)C2)nn1 | -11.71 |

| SMILES | Percent Effect [%] |
| --- | --- |
| CN1CC(NC(=O)CCCc2cc(Cl)sc2Cl)CCC1=O (centres undefined) | -9.281 |
| CC(C)c1cc(C2CCCN2Cc2nc(-c3ccco3)no2)no1 (centres undefined) | -36.51 |
| CCN(C(=O)c1ccccc1I)C1CC(=O)NC1=O (centres undefined) | 4.049 |
| O=C(C1CCCC1)N1CCC(c2n[nH]c3nccnc23)CC1 | 136.1 |
| O=C(Cc1cccc(O)c1)N1CCCC(O)(CN2CCCC2)CC1 (centres undefined) | 146.3 |
| Cc1cc(CSCc2cc(C)on2)on1 | -0.9382 |
| Cl.O=C(CN1CCC[C@H]1C(=O)O)NCCOc1cccc(Cl)c1 | -9.308 |
| O=C(N[C@@H]1CN(c2ncccn2)[C@@H]2CCCO[C@@H]21)c1cnccn1 | -12.54 |
| CCCN1CC2(CCN(C)CC2)CC1C(=O)NCCn1ccc(C)n1 (centres undefined) | 5.137 |
| CN(C)Cc1nnc(C2CCCN(c3cc(C(F)(F)F)ccn3)C2)n1C (centres undefined) | -6.748 |
| O=C(c1ccc2c(c1)COC2)N1CCCC(n2cncn2)C1 (centres undefined) | 130 |
| CC(=O)c1ccccc1NC(=O)CCN1CCSCC1 | -1.71 |
| CN(Cc1ccccc1)C(=O)c1nc(S(C)(=O)=O)n2ccccc12 | -0.6664 |
| CCOCC(C)(C)NC(=O)Nc1cc(F)ccc1OC | -3.533 |
| CC(=O)N1CC[C@H]2OCC[C@@H](C(=O)N3CCCCO3)[C@@H]2C1 | 7.512 |
| COC(=O)CN1N=C(C(=O)N2CCCC2)S(=O)(=O)c2ccccc21 | 18.69 |
| CCn1c(CC2CCN(C(=O)C3COCCO3)CC2)nn(C)c1=O (centres undefined) | -4.106 |
| N#Cc1ccc(S(=O)(=O)NC(=O)C2CC2)c(C(F)(F)F)c1 | 6.344 |
| COc1cccc(CN2CCN(CC(C)C)C(=O)C2C)c1O (centres undefined) | -13.51 |
| CCOCc1nc(CSc2ccncc2)n(C)n1 | -5.223 |
| Cn1c(C2CC2)nc2c1CCN(CCS(=O)(=O)c1ccccc1)C2 | -2.763 |
| Cc1ccc(Sc2ccc(N3CCCC(C(=O)O)C3)nn2)cc1 (centres undefined) | -25.21 |
